Unmarked numbers belong to inactive results. For part of these data: Results with a measured potency or affinity are listed apart. Activity calls are given as the source filed them. Unless noted, no rule for the calls is given here.
Key:
[1] = antimalarial activity against Dd2 strain (AID 2302;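 active = growth inhibition above 50% at the single 2 µM test dose, taken to imply half-maximal potency below 2 µM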;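 also: 0% = DMSO untreated growth and 100% = chloroquine plus artemisinin killed control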); conditions: P. falciparum Dd2 in RBCs, LDH growth readout, 72 h; at 2 µM; active compounds read high
[2] = HepG2 cytotoxicity, primary screen, cytotoxicity control for P. falciparum antimalarial project, cell-based, ATP luminescence (AID 2303;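 active = inhibition above 50%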;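 also: 0% = DMSO wells and 100% = digitonin-killed cells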); conditions: HepG2 viability, 24-48 h, at 10 µM, active compounds read high
[3] = target: L-lactate dehydrogenase (Plasmodium falciparum (isolate CDC / Honduras)) (UniProt Q27743); assay: PfLDH activity inhibition – cell lysate, 3D7 strain, counter-screen for P. falciparum growth inhibition project (AID 2304);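 also: 0% = vehicle and 100% = reference inhibitor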; conditions: P. falciparum 3D7 crude extract, LDH APAD/NBT absorbance; at 2 µM; active compounds read high
L-lactate dehydrogenase (Plasmodium falciparum (isolate CDC / Honduras)), sequence (Q27743 whole entry, looked up): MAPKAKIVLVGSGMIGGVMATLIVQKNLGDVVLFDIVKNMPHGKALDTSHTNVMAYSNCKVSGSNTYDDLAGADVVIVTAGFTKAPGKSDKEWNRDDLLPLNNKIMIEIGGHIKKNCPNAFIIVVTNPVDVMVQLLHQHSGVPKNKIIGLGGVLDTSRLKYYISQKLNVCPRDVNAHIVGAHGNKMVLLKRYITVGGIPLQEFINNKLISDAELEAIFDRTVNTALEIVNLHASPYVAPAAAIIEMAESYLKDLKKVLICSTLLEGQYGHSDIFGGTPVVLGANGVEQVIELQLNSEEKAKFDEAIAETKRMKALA

[4] = inhibition of 3D7 malaria parasite growth – strain 3D7 (AID 2306);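 also: 0% = DMSO wells and 100% = chloroquine plus artemisinin control wells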; conditions: P. falciparum 3D7 erythrocytic growth, LDH absorbance, 72 h; at 2 µM; active compounds read high
[5] = target: Calcium-dependent protein kinase 1 (Plasmodium falciparum (isolate 3D7)) (UniProt P62344); assay: PfCDPK1 kinase inhibitors, biochemical, TCAMS library (AID 1159585; cut-off not given, nearly all actives have IC50 up to about 0.98 µM;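 also: inhibitors leave more ATP so luminescence rises with inhibition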); conditions: recombinant PfCDPK1, Kinase-Glo ATP depletion luminescence
Calcium-dependent protein kinase 1 (Plasmodium falciparum (isolate 3D7)), sequence (P62344 whole entry, looked up): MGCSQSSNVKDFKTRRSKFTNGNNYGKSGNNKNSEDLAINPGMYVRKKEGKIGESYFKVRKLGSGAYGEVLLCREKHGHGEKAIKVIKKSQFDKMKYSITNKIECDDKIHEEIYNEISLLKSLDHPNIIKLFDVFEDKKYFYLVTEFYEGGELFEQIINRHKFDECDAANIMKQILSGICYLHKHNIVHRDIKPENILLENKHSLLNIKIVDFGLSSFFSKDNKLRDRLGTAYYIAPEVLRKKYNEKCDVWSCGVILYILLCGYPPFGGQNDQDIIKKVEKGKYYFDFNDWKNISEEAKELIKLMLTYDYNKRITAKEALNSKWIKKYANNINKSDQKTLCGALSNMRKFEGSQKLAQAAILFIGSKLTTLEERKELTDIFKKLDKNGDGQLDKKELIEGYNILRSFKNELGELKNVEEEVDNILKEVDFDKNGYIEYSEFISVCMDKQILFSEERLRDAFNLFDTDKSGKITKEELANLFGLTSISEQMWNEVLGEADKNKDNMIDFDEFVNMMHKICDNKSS

[6] = target: Plasmodium falciparum protein kinase 6 (PK6, PF3D7_1337100) (UniProt Q8IDW1); assay: PfPK6 kinase inhibitors, biochemical, TCAMS library (AID 1159586); conditions: recombinant PfPK6, Kinase-Glo ATP depletion luminescence
Plasmodium falciparum protein kinase 6 (PK6, PF3D7_1337100), sequence (Q8IDW1 1-305): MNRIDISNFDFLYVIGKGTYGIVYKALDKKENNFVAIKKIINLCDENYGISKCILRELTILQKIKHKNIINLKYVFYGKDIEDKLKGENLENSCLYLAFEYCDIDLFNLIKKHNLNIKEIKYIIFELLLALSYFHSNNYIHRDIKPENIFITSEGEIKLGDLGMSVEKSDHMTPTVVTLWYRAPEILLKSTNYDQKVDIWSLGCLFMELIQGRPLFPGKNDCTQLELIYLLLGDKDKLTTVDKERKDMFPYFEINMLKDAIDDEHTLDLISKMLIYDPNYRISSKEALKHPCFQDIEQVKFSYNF

[7] = target: Protein kinase 7 (PK7), Plasmodium falciparum 3D7 (PF3D7_0213400) (UniProt Q7YTF7); assay: inhibition of Plasmodium PK7 catalytic activity – biochemical, TCAMS antimalarial set, Kinase-Glo luminescence (AID 1159587); conditions: recombinant PfPK7, Kinase-Glo ATP depletion luminescence
Protein kinase 7 (PK7), Plasmodium falciparum 3D7 (PF3D7_0213400), sequence (Q7YTF7 1-343): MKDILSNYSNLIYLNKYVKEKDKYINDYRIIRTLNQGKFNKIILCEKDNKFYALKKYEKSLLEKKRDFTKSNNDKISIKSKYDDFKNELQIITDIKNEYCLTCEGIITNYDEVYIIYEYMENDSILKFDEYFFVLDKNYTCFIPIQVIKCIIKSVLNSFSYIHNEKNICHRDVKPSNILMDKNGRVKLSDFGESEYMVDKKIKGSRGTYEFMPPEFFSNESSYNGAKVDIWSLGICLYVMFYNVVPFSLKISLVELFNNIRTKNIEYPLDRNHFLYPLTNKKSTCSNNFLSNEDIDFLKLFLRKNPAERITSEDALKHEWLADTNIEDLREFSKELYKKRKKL

[8] = target: Calcium-dependent protein kinase 4 (Plasmodium falciparum (isolate 3D7)) (UniProt Q8IBS5); assay: PfCDPK4 kinase inhibitors, biochemical, TCAMS library (AID 1159588; cut-off not given, nearly all actives have IC50 up to about 0.91 µM); conditions: recombinant PfCDPK4, Kinase-Glo ATP depletion luminescence
Calcium-dependent protein kinase 4 (Plasmodium falciparum (isolate 3D7)), sequence (Q8IBS5 whole entry, looked up): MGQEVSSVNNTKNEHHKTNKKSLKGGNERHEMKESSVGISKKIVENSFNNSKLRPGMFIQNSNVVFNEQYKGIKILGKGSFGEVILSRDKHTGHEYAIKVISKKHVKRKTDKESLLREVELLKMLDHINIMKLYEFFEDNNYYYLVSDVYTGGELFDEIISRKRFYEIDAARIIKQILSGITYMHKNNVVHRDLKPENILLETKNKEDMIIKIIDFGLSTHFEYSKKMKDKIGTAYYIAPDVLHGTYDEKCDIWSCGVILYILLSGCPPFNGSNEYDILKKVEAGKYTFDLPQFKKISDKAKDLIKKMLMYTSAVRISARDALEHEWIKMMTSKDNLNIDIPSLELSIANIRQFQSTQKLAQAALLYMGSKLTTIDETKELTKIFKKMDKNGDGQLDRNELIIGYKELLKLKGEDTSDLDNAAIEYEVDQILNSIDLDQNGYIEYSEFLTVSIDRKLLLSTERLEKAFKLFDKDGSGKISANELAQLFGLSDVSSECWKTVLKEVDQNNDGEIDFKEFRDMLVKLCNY

Row | SMILES | growth inhibition [1] | inhibition [2] | inhibition [3] [%] | growth inhibition [4] | outcome [5] | outcome [6] | outcome [7] | outcome [8]
1 | COc1ccc2nccc(N3CCC(NCc4ccc5c(n4)NC(=O)CS5)CC3)c2n1 | 63% (active) | 14% | 6 | 100% (active) | inactive | inactive | inactive | inactive
2 | O=S(=O)(NC1CCN(c2ccnc3cc(Cl)ccc23)C1)c1ccc(F)cc1 (centres undefined) | 88% (active) | 3% | 3 | 98% (active) | inactive | inactive | inactive | inactive
3 | Cc1cc(N[C@@H](Cc2ccccc2)C(=O)NC2CCCC2)nc(NCCc2ccc(F)cc2)n1 | 61% (active) | 21% | -2 | 100% (active) | inactive | inactive | inactive | inactive
4 | O=C(Nc1ccccc1-c1ccccc1)C1CCCN1C(=O)Nc1ccc(Cl)cc1 (centres undefined) | 90% (active) | -6% | -4 | 96% (active) | inactive | inactive | inactive | inactive
5 | Cc1c(C)c2c(c(C)c1O)CC[C@](C)(C(=O)N1CCC(CCN3CCC(c4c[nH]c5ccccc45)CC3)CC1)O2 | 74% (active) | 31% | 0 | 99% (active) | inactive | inactive | inactive | inactive
6 | CCOc1c(C)cc(C(F)(F)F)cc1CNCCCNc1cc(=O)c2ccccc2[nH]1 | 1% | -1% | -7 | 97% (active) | inactive | inactive | inactive | inactive
7 | COc1cccc(-c2nn(C)c3sc(C(=O)Nc4cccnc4)cc23)c1 | 34% | 1% | -2 | 86% (active) | inactive | inactive | inactive | inactive
8 | CCOC(=O)c1ccc(N=C2SC(=Cc3cc(Br)ccc3O)C(=O)N2C)cc1 | 96% (active) | -3% | -2 | 99% (active) | inactive | inactive | inactive | inactive
9 | CN1CCN(CCCN(Cc2cccc(-c3ccc(CNCCc4ccccc4)cc3)c2)C(=O)c2cccs2)CC1 | 97% (active) | 86% (active) | 2 | 101% (active) | inactive | inactive | inactive | inactive
10 | O=C1CSc2ccc(CNC3CCN(CCc4c(Cl)cnc5ccc(F)cc45)CC3)nc2N1 | 52% (active) | 21% | -2 | 98% (active) | inactive | inactive | inactive | inactive
11 | OCCN1CCN(Cc2ccc(-c3cccc(-c4nc5ccc(F)cc5[nH]4)c3)cc2)CC1 | 61% (active) | 21% | -2 | 100% (active) | inactive | inactive | inactive | inactive
12 | COc1ccc2nc(C)cc(NN=Cc3cc(OC)c(OC)cc3OC)c2c1 | 56% (active) | 1% | 5 | 100% (active) | inactive | inactive | inactive | inactive
13 | Cc1ccc(-n2cc(CNCCc3ncc(C)[nH]3)c(-c3ccc(F)cc3)n2)cc1 | 12% | 15% | -2 | 86% (active) | inactive | inactive | inactive | inactive
14 | c1ccc(-c2ccc3c(Nc4ccc5[nH]ccc5c4)ccnc3c2)nc1 | 78% (active) | 11% | -7 | 91% (active) | inactive | inactive | inactive | inactive
15 | CO/C(=C\C=C\c1cc2cc(Cl)c(Cl)cc2[nH]1)C(=O)NCCCNCCN(C)c1ccccc1 | 55% (active) | 33% | 2 | 100% (active) | inactive | inactive | inactive | inactive
16 | COc1cc(C(=O)N2[C@@H](c3nccs3)[C@@H](C(=O)N(OC)C(C)c3ccccc3)C[C@@]2(CC(C)C)C(=O)OC(C)(C)C)ccc1C(C)(C)C (some centres undefined) | 92% (active) | 12% | 5 | 92% (active) | inactive | inactive | inactive | inactive
17 | CC(C)(C)c1ccc(NC(=O)c2ccc(CN3CCCN(Cc4cccc(F)c4)CC3)cc2)cc1 | 8% | 51% (active) | -2 | 90% (active) | inactive | inactive | inactive | inactive
18 | COC(=O)c1ccc(C(=O)NCCCCN2CCC(c3ccc4c(c3OC)CCCC4)CC2)cc1-c1ccc(C(F)(F)F)cc1 | 19% | 24% | 2 | 93% (active) | inactive | inactive | inactive | inactive

— PubChem BioAssay
